# The full data set covers some 7,900 targets. This sample favours those with a hit. About 0.6% of all pairs of compound and target were hits. Values without a mark were called inactive.
# Compound: c1cn2cc(-c3ccc4cn[nH]c4c3)nc(Nc3ccc(N4CCOCC4)cc3)c2n1 [entospletinib]
# Assay: log2 fold change, soluble protein after heating vs DMSO (PISA); higher = thermal stabilisation; K562 cells, 10 uM, 30 min; active = over 0.2 and 3.5 SD of the protein, either way, in both replicates (recomputed)
# Procedure, shortened: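 Soluble protein was quantified by TMTpro 16plex LC-MS/MS after channel sums were equalised. It was obtained as the supernatant after 21,000xg for 90 min from pooled aliquots of K562 cells (2×10^6 cells/mL, 10 μM compound, 30 min) heated for 3 min across 48°C-58°C and extracted in PBS with 0.5% NP-40 at 4°C. Thermal stability values are relative to control samples and come from duplicates. They are given as log2 fold changes.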
# Chain of UniProt Q0VG06 (Q0VG06 whole entry, looked up): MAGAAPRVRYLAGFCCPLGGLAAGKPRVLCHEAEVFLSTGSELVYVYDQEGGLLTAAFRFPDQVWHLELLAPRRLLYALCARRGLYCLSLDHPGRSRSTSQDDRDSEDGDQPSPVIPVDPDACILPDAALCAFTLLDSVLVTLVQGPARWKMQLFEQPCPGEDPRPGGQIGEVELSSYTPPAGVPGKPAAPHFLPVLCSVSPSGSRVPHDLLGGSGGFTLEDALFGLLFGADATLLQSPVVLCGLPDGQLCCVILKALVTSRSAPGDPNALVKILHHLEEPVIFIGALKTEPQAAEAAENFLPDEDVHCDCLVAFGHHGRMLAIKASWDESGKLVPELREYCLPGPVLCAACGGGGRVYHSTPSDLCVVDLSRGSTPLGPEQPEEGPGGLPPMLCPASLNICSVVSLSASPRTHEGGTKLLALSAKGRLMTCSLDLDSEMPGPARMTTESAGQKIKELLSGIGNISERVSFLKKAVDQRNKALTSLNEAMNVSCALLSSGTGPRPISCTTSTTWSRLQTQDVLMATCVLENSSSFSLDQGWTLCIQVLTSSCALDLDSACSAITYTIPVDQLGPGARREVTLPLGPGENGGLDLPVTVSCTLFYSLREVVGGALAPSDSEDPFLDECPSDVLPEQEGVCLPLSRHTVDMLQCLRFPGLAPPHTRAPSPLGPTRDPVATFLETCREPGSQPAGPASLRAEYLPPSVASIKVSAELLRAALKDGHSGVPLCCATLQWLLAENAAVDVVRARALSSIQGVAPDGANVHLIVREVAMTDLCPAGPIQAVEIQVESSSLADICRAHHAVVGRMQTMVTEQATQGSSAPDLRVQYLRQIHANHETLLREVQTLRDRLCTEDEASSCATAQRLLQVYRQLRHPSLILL
# Chain of UniProt Q96PV7 (Q96PV7 whole entry, looked up): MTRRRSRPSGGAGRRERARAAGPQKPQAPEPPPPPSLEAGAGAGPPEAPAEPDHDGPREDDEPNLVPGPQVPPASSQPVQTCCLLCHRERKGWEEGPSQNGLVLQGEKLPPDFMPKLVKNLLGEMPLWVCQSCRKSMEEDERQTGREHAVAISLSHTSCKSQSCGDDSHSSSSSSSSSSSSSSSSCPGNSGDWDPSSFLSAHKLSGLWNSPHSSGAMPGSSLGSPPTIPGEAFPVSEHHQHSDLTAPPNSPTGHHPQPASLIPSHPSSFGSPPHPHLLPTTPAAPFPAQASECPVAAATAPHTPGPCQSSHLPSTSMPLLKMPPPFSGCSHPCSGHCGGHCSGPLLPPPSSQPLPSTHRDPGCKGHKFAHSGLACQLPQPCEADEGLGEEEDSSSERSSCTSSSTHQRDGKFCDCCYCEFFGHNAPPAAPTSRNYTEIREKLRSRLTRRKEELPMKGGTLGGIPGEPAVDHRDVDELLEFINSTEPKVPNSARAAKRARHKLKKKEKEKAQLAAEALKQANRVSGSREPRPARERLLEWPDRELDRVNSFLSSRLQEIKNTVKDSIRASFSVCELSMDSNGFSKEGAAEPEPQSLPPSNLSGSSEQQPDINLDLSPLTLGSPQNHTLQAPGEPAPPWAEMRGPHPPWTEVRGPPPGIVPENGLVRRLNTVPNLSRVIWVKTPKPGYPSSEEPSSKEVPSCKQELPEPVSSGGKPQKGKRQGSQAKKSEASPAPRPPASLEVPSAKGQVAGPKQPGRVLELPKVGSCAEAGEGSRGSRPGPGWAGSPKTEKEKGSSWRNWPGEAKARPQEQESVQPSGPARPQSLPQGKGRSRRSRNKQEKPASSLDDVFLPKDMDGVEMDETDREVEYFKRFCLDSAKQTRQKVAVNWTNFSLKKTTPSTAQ
# Chain of UniProt Q9H773 (Q9H773 whole entry, looked up): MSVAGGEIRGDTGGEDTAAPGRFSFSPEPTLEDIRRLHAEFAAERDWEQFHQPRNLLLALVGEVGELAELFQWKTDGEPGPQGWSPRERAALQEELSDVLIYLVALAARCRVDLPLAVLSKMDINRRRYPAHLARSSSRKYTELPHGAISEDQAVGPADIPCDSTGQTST
# Chain of UniProt Q2TBE0 (Q2TBE0 whole entry, looked up): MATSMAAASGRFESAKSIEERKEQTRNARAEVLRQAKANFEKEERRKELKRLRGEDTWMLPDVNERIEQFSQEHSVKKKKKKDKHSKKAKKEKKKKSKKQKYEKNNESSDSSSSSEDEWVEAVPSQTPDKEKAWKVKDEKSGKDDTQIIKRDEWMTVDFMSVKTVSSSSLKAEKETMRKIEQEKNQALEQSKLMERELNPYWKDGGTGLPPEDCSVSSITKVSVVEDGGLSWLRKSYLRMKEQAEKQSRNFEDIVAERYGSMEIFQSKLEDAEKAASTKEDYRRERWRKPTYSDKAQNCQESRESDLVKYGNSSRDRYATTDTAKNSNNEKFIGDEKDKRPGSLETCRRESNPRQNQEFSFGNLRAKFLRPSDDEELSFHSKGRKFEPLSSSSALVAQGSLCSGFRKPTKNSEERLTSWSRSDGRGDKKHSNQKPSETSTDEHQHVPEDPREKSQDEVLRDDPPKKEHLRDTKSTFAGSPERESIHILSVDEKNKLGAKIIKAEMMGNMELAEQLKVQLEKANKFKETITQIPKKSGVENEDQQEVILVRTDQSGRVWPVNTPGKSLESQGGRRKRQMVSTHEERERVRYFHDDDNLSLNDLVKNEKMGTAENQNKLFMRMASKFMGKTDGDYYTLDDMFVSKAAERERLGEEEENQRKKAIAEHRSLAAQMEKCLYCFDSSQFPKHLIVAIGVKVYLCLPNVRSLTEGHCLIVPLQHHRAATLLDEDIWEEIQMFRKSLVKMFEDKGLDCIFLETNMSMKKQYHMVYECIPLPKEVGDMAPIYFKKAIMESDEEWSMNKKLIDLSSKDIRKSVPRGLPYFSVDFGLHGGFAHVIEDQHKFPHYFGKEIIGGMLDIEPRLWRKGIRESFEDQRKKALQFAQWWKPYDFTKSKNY
# Chain of UniProt Q9Y5Q0 (Q9Y5Q0 whole entry, looked up): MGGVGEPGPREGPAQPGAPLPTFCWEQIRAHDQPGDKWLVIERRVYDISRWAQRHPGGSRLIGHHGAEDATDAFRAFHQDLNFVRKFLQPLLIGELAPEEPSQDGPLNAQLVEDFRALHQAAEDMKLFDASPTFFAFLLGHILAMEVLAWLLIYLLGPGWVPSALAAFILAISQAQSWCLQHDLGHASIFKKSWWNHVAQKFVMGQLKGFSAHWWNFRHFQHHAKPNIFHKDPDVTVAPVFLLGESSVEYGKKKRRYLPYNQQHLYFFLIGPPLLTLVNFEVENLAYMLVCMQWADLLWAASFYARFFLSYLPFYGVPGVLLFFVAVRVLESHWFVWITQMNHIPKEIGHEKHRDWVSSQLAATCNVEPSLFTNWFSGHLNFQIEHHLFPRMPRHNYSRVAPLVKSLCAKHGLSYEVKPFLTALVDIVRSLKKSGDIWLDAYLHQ
# Chain of UniProt Q96LJ7 (Q96LJ7 whole entry, looked up): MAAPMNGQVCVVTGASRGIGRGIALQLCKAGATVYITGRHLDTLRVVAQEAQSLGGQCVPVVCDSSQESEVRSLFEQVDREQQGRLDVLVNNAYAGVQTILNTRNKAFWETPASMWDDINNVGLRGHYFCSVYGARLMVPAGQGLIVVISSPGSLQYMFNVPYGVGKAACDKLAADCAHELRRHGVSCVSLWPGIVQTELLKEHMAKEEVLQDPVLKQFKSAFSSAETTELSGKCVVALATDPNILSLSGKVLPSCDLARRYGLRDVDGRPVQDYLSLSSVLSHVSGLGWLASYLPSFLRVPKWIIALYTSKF
# Chain of UniProt Q9H467 (Q9H467 whole entry, looked up): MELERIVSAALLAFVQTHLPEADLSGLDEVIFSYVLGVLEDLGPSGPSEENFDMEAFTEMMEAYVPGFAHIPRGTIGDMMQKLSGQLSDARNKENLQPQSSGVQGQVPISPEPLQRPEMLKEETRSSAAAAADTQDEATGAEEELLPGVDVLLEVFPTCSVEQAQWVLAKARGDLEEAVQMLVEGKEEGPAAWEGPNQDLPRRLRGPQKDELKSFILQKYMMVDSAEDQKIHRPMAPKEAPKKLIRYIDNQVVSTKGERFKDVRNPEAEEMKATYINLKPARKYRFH
# Chain of UniProt Q14118 (Q14118 whole entry, looked up): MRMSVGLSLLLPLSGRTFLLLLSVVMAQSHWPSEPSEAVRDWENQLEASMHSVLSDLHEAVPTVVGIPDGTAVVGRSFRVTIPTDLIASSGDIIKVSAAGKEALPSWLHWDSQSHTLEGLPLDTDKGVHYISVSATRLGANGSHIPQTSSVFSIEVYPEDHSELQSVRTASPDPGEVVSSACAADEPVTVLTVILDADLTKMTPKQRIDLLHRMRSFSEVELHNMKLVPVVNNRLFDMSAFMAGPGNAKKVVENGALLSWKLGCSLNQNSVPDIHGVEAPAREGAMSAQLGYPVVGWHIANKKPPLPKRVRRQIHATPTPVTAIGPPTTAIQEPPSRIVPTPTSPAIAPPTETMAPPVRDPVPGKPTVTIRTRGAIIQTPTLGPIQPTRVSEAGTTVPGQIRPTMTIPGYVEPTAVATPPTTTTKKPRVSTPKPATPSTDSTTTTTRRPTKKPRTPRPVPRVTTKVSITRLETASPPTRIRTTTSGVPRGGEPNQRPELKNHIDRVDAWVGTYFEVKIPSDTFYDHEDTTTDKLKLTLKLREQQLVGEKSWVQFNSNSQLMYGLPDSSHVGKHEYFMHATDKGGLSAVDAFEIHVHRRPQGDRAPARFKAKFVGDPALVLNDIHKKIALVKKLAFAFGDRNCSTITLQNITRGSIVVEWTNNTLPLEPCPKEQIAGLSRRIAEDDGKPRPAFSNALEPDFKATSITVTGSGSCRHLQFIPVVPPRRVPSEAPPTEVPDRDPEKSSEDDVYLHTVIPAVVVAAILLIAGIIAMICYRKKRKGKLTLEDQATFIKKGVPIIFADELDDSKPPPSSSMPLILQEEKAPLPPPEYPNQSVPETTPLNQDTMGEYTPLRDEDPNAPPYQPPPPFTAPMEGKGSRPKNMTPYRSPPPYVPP
# Chain of UniProt Q15369 (Q15369 whole entry, looked up): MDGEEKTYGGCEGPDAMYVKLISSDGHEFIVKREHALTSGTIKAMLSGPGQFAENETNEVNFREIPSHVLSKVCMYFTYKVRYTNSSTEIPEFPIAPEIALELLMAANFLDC
row,Target,log2 fold change
1,DDX4 (UniProt Q9NQI0),0.276
2,CTSS (UniProt P25774),0.07
3,FAM193B (UniProt Q96PV7),-0.031
4,CUTA isoform 2 (UniProt O60888),-0.027
5,FAM117A (UniProt Q9C073),0.067
6,DIP2A (UniProt Q14689),-0.128
7,ENTPD7 (UniProt Q9NQZ7),0.096
8,DCTPP1 (UniProt Q9H773),-0.008
9,FAM207A (UniProt Q9NSI2),0.013
10,DDB1 isoform 2 (UniProt Q16531),0.162
11,DHRS1 (UniProt Q96LJ7),-0.613
12,DHCR24 (UniProt Q15392),-0.016
13,CWF19L2 (UniProt Q2TBE0),-0.162
14,CUX1 isoform 2 (UniProt Q13948),-0.019
15,DCAF13 (UniProt Q9NV06),0.061
16,EVC2 (UniProt Q86UK5),-0.104
17,FADS3 (UniProt Q9Y5Q0),0.035

row,Target,log2 fold change
1,DCUN1D1 (UniProt Q96GG9),-0.023
2,FAAP100 (UniProt Q0VG06),0.003
3,ECPAS (UniProt Q5VYK3),-0.025
4,EXOC1 (UniProt Q9NV70),-0.035
5,EDC4 (UniProt Q6P2E9),0.044
6,DTWD2 (UniProt Q8NBA8),0.127
7,CUEDC2 (UniProt Q9H467),0.01
8,DAG1 (UniProt Q14118),0.003
9,DSN1 (UniProt Q9H410),-0.044
10,DLK1 (UniProt P80370),0.076
11,EEF2K (UniProt O00418),0.09
12,DPP8 (UniProt Q6V1X1),-0.377 (active)
13,CTSL (UniProt P07711),0.091
14,ELOC (UniProt Q15369),0.028
15,DDX5 (UniProt P17844),-0.019
16,DDX27 (UniProt Q96GQ7),-0.035
17,DLD (UniProt P09622),0.051

# From the supplement of paper PMC10849652
